BAZ2B inh: inhibitors of human BAZ2B bromodomain; Q9UIF8; AlphaScreen BAZ2B-H3K14Ac peptide displacement; Potency, µM (doses to about 114 µM), usual class: inhibitors; hit rate 4.4% among 360,000; AID 504333; note: nearly all actives have a fitted effect of over 60% in size
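Multi-concentration screen (max 110 uM) measuring displacement of acetylated histone H3 peptide from BAZ2B by AlphaScreen, using 50 nM protein, 50 nM peptide and 10 ug/mL streptavidin donor plus Ni-chelate acceptor beads.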
HP1b chromo inh: HP1-beta chromodomain-methylated histone interaction inhibition; AlphaScreen HP1-beta / biotin-H3K9me3 peptide binding; Potency, µM (top dose mostly 114 µM), actives largely listed as inhibitors; hit rate 0.56% among 390,000; AID 540317; note: nearly all actives have a fitted effect of over 70% in size
Target sequence (P83916 whole entry, looked up): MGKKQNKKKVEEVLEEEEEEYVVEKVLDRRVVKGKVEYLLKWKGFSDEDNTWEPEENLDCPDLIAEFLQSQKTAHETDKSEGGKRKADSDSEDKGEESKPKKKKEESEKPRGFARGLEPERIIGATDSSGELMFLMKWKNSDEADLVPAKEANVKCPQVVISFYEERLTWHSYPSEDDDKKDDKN
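Compound inhibition of the preformed complex between 50 nM HP1-beta and 50 nM biotinylated H3K9me3 peptide was read by AlphaScreen. Buffer was PBS pH 7.4 with 0.01% Tween-20. Incubations ran 30 min at room temperature, with 10 ug/mL donor/acceptor beads.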
Six1-Eya2 blk: Six1/Eya2 interaction inhibition. Q15475+O00167. AlphaScreen GST-Six1/His-Eya2 binding, biochemical; hits give low values. activity change, % (no concentration beside the values). hit rate 0.56% among 360,000; in the data active = activity change below about -65%; inconclusive = mostly about -30% to -63%
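Six1/Eya2 binding was read as AlphaScreen signal after compounds were pinned into GST-Six1 plus His-tagged Eya2 (5X stock 250/500 nM) in pH 8.0 Tris/NaCl/TCEP buffer, beads added, then incubated 1 h, 37 C, dark.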
G9a block: G9a (human) methyltransferase inhibition. hit rate 8.8% among 350,000. Q96KQ7. Potency, µM (titrated, usually from 102 µM), actives largely listed as inhibitors. G9a H3K9 monomethylation, AlphaScreen, 2 h. AID 504332; note: nearly all actives have a fitted effect of over 75% in size
Target sequence (Q96KQ7 913-1193 limits assumed): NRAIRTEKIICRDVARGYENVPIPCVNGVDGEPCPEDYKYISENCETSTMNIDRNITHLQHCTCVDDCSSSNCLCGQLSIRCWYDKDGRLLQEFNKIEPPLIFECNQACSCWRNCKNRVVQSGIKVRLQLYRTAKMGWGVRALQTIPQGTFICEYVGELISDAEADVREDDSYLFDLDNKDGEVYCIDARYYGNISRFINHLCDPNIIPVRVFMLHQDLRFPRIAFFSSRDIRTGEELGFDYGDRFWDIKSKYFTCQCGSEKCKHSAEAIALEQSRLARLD
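Step 1: enzyme (final 20 nM) with compound, 15 min RT. Step 2: substrate peptide 500 nM and SAM 20 uM, 2 h RT. Step 3: anti-H3K9me1 antibody and AlphaScreen beads, 10 min, then plate read.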
CtBP-E1A blk: blocks the CtBP interaction with E1A; AlphaScreen GST-E1A/His-CtBP binding, 1536-well; hits give low values; activity change, % (test concentration not listed); hit rate 0.49% among 340,000; in the data active = activity change below about -65%; inconclusive = mostly about -30% to -63%
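Protein mix (5X: 125 nM each GST-E1A, His-CtBP) was incubated with pinned compound 2 h at 37 deg C in dark, in 50 mM Tris pH 8.0 buffer with 300 mM NaCl. Glutathione donor and nickel acceptor beads followed; AlphaScreen signal read after 1 h.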
JMJD2A Tudor: blocks the human JMJD2A Tudor domain | AlphaScreen JMJD2A-Tudor / H3K4me3 peptide binding | Potency, µM (doses to about 114 µM), usual class: inhibitors | hit rate 4.4% among 390,000; note: nearly all actives have a fitted effect of over 50% in size
Hits are given with their value; [ ] = dose if it differs, or a comment. Only some compounds are listed: those with a hit (about 10% of all), similar ones and a draw of the others. Unless noted, calls come from the whole dose curve; as a rule, active = well fitted inhibition curve with a large enough effect; inconclusive = small, poorly fitted or top-dose-only effect; inactive = no such curve, though single readings can be large or run the other way.

`O=S(=O)(c1ccc(Br)cc1)c1nc(-c2ccccc2)oc1NCCN1CCOCC1` gave BAZ2B inh inconclusive, HP1b chromo inh inactive, Six1-Eya2 blk inactive, G9a block inconclusive, CtBP-E1A blk inactive and JMJD2A Tudor inconclusive.
Cc1ccc(N2C(=O)CSC23C(=O)N(CC(=O)NC2CCCCC2)c2ccccc23)cc1C (stereo unspecified) was read as BAZ2B inh inactive, HP1b chromo inh inactive, G9a block inactive and JMJD2A Tudor inactive.
For CCOC(=O)C(=NC1CCS(=O)(=O)C1)NNc1ccc(Br)cc1 (stereo unspecified) the results were BAZ2B inh inconclusive, HP1b chromo inh inactive, Six1-Eya2 blk inactive, G9a block 10µM, CtBP-E1A blk inactive and JMJD2A Tudor inconclusive.
Screening COc1ccc(NC(=O)CSc2nnc(-c3cc(C)[nH]n3)n2N)cc1 returned BAZ2B inh inactive, HP1b chromo inh inactive, Six1-Eya2 blk inactive, G9a block inactive[0.0925 µM], CtBP-E1A blk inactive and JMJD2A Tudor inactive.
`C[C@@H]1CN(C(=O)c2nc3ccc(Cl)cn3c2CN(C)CCc2cnn(C)c2)C[C@H](C)O1` gave BAZ2B inh inactive, HP1b chromo inh inactive, Six1-Eya2 blk inactive, G9a block inactive, CtBP-E1A blk inactive and JMJD2A Tudor inactive.
For CCOC(=O)c1sc(NC(=O)c2cc(-c3cccc(O)c3)on2)c(C(=O)OCC)c1C the results were BAZ2B inh inactive, HP1b chromo inh inactive, Six1-Eya2 blk inactive, G9a block inactive, CtBP-E1A blk inactive and JMJD2A Tudor inactive.
`O=C(N/N=C/c1ccc(OC(F)F)cc1OC(F)F)NC1CCCCC1` gave BAZ2B inh inactive, HP1b chromo inh inactive, Six1-Eya2 blk inactive, G9a block inactive, CtBP-E1A blk inactive and JMJD2A Tudor inactive.
Screening O=[N+]([O-])c1ccccc1/C=N/n1c(-c2ccccc2)n[nH]c1=S returned BAZ2B inh inconclusive, HP1b chromo inh inactive, Six1-Eya2 blk inactive, CtBP-E1A blk inactive and JMJD2A Tudor 8.91µM.
For CCN(CCN(C)C)C(=O)c1ccc2c(c1NCCO)C(=O)c1ccccc1C2=O the results were BAZ2B inh 50µM, HP1b chromo inh inconclusive, Six1-Eya2 blk inconclusive, G9a block 16µM, CtBP-E1A blk inactive and JMJD2A Tudor inactive.
CC(=O)CSc1nsc(SCC(C)=O)c1C#N was read as BAZ2B inh inactive, HP1b chromo inh inactive, Six1-Eya2 blk inactive, G9a block 8.9µM, CtBP-E1A blk inactive and JMJD2A Tudor inactive.
Oc1c(CN2CCCCC2)ccc2cccnc12 was read as HP1b chromo inh inactive, Six1-Eya2 blk -80.4, CtBP-E1A blk -93.4 and JMJD2A Tudor 20µM.
`N=c1sccn1CC(=O)N1N=C(c2ccc(Cl)cc2)CC1c1ccco1` (stereo unspecified) gave BAZ2B inh 79µM, HP1b chromo inh inactive, Six1-Eya2 blk inactive, G9a block inactive, CtBP-E1A blk inactive and JMJD2A Tudor inactive.
`Cc1ccccc1C(=O)Nc1ccccc1OCc1cc(=O)n2ccccc2n1` gave BAZ2B inh inactive, HP1b chromo inh inactive, G9a block inactive and JMJD2A Tudor inactive.
COc1cc2c(cc1[N+](=O)[O-])-c1ccc([N+](=O)[O-])cc1C2=NNC(N)=S was read as Six1-Eya2 blk -73 and CtBP-E1A blk inconclusive.
For C[C@@H]1CCCCO[C@H](CN(C)C(=O)c2ccccc2)[C@@H](C)CN([C@H](C)CO)C(=O)c2cc(NC(=O)c3ccncc3)ccc2O1 the results were Six1-Eya2 blk inactive and CtBP-E1A blk inactive.
Screening CC(C)Oc1ccc(C(=O)Nc2ccc3c(c2)n(C)c(=O)n3C)cc1 returned BAZ2B inh inconclusive, HP1b chromo inh inactive, Six1-Eya2 blk inactive, G9a block inactive, CtBP-E1A blk inactive and JMJD2A Tudor inactive.
Nc1nnc(-c2cccc([N+](=O)[O-])c2)s1 was read as BAZ2B inh inactive, HP1b chromo inh inactive, Six1-Eya2 blk inactive, G9a block inactive, CtBP-E1A blk inactive and JMJD2A Tudor inactive.
`O=C(NCc1cccc(F)c1)C1=Cc2cc(Br)ccc2OC1` gave BAZ2B inh inactive, HP1b chromo inh inactive, G9a block inactive and JMJD2A Tudor inactive.
COc1ccc(Nc2nc(-c3ccc(OC)cc3)c(CCC(=O)O)s2)cc1 was read as BAZ2B inh inconclusive, HP1b chromo inh inactive, Six1-Eya2 blk inactive, G9a block inconclusive, CtBP-E1A blk inactive and JMJD2A Tudor inactive.

Compound activity (PubChem BioAssay)
